Source: PubChem BioAssay (NCI)
Values joined by “and” are separate entries in the source; they are usually repeats but may differ in a detail not shown here. Identical values can stand only once. About 83,000 compounds went through this panel and 20% of them were active in at least one assay; those are over-represented in the sample as a whole.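 Note: values are percent growth. 100 is the growth of untreated cells, values between 100 and 0 indicate rising inhibition; between -100 and 0 indicates cell death.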 Active and inactive are the calls of the source. Rule for the calls: active = growth percent below 10; inactive = the rest.

Key:
Experiment in all cases: NCI-60 one-dose screen, 48 h (100 = growth as untreated, 0 = no growth, -100 = all killed)
Conditions in all cases: 10 µM unless noted
[1] = tested on: SK-MEL-2 melanoma
[2] = tested on: EKVX NSCLC
[3] = tested on: SN12C renal
[4] = tested on: UO-31 renal
[5] = tested on: TK-10 renal
[6] = tested on: ACHN renal
[7] = tested on: CAKI-1 renal
[8] = tested on: A498 renal
[9] = tested on: CCRF-CEM leukemia
[10] = tested on: MOLT-4 leukemia

SMILES | growth [1] | growth [2] | growth [3] | growth [4] | growth [5] | growth [6] | growth [7] | growth [8] | growth [9] | growth [10]
Fc1ccc(-c2cn3c(-c4c[nH]c5ccc(Br)cc45)csc3n2)cc1 | 90.5% (inactive) | 64.9% (inactive) | 52.4% (inactive) | 47.8% (inactive) | 80.3% (inactive) | 49% (inactive) | 38.3% (inactive) | 91.3% (inactive) | 70.3% (inactive) | 63.9% (inactive)
CN1CCN(c2ccc(Nc3nc(NCCCNS(=O)(=O)c4cccc5ccccc45)c4sccc4n3)cc2)CC1 | -81.7% (active) | 36.1% (inactive) | -3.36% (active) | -51.1% (active) | -40.6% (active) | -23.8% (active) | -52.7% (active) | -70.5% (active) | 7.22% (active) | -3.37% (active)
COc1cc(/C=N\NC(=O)c2ccc3nc(-c4ccc(Br)cc4)[nH]c3c2)cc(OC)c1OC | 60.2% (inactive) | 78.2% (inactive) | 63.4% (inactive) | 72.3% (inactive) | 58.9% (inactive) | 60.9% (inactive) | 33.2% (inactive) | 20.8% (inactive) | 25.8% (inactive) | 31.6% (inactive)
O=C(CSc1nnc(-c2ccc(Cl)cc2)n1-c1ccccc1)Nc1cccc(F)c1 | 88.4% (inactive) | 42.2% (inactive) | 13.7% (inactive) | -15.2% (active) | -14.7% (active) | -31.8% (active) | 14.1% (inactive) | 57.9% (inactive) | 91.3% (inactive) | 85.8% (inactive)
COc1ccc(C2C(C#N)=C(/N=C/c3ccc(Cl)cc3)Oc3c2sc2c(C)cccc32)cc1 (stereo not given) | -12.9% (active) | 42.5% (inactive) | 42.4% (inactive) | 37.1% (inactive) | 76.9% (inactive) | 49.1% (inactive) | 39% (inactive) | -11.5% (active) | 18.7% (inactive) | 17% (inactive)
COc1ccc(-c2cc(-c3ccc(N(C)C)cc3)n3c(n2)nc2ccccc23)cc1 | -3.8% (active) | 56.5% (inactive) | 64.7% (inactive) | 35.2% (inactive) | 40.9% (inactive) | 63.7% (inactive) | 61.2% (inactive) | 51.8% (inactive) | 24% (inactive) | 13.8% (inactive)
CCOC(=O)c1ccccc1NC1=C(Cl)C(=O)c2nc(C)ccc2C1=O | 112% (inactive) | 95.1% (inactive) | 88.2% (inactive) | 91.9% (inactive) | 147% (inactive) | 101% (inactive) | 98.6% (inactive) | 87.4% (inactive) | 84.3% (inactive) | 84.8% (inactive)
O=C(CCCCCCN1CC(=O)N2[C@@H](C3CC3)c3[nH]c4ccccc4c3C[C@H]2C1=O)NO | 76.5% (inactive) | 85.7% (inactive) | 79% (inactive) | 70.1% (inactive) | 79.2% (inactive) | 67.6% (inactive) | 69.3% (inactive) | 98.8% (inactive) | 19.9% (inactive) | 16% (inactive)
COc1ccc(Cn2cc(C#N)c(N)c2C(C)=O)cc1 | 106% (inactive) | 104% (inactive) | 89.8% (inactive) | 95.9% (inactive) | 99.8% (inactive) | 103% (inactive) | 93.6% (inactive) | 83.9% (inactive) | 94.7% (inactive) | 101% (inactive)
C/C(=N/N)c1nnn(-c2ccc(Br)cc2)c1C | 112% (inactive) | 99.5% (inactive) | 91% (inactive) | 79.7% (inactive) | 98.1% (inactive) | 101% (inactive) | 91.6% (inactive) | 93.3% (inactive) | 109% (inactive) | 93.6% (inactive)
COc1ccc(-c2nc(C#N)c(N3CCC(S(=O)(=O)N4CCOCC4)CC3)o2)cc1 | 102% (inactive) | 105% (inactive) | 99.5% (inactive) | 89.1% (inactive) | 131% (inactive) | 97.8% (inactive) | 92.9% (inactive) | 100% (inactive) | 101% (inactive) | 98.3% (inactive)
C1=CC(c2nn3c(-c4ccccc4)nnc3s2)=Cc2ccccc2O1 | 74.7% (inactive) | 88.5% (inactive) | 78.9% (inactive) | 53.4% (inactive) | 116% (inactive) | 76.7% (inactive) | 47.6% (inactive) | 67.5% (inactive) | 27.9% (inactive) | 39.2% (inactive)
Cc1csc(/N=C(N)/N=C(\N)c2cccc(Br)c2)n1 | 101% (inactive) | 88.9% (inactive) | 90.7% (inactive) | 86.4% (inactive) | 149% (inactive) | 97.7% (inactive) | 85.7% (inactive) | 81.5% (inactive) | 98.6% (inactive) | 96.5% (inactive)
CN1c2ccccc2Sc2cc(/C=N/Nc3ccnc4cc(Cl)ccc34)ccc21 | 98.3% (inactive) | 94.2% (inactive) | 95.7% (inactive) | 84% (inactive) | 115% (inactive) | 109% (inactive) | 103% (inactive) | 131% (inactive) | 56.2% (inactive) | 82.4% (inactive)
C/C(=C(\c1ccc(O)cc1)c1ccc(OCCN2CCCCCC2)cc1)c1ccc(Cl)cc1 | -92.3% (active) | -81.2% (active) | -84.7% (active) | -93.3% (active) | -95.2% (active) | -88.2% (active) | -97.3% (active) | -91% (active) | 3.56% (active) | -21.6% (active)
CCOP(=O)(OCC)OC[C@]12CCC(C)(C)C[C@H]1C1=CC[C@@H]3[C@@]4(C)CC[C@H](OP(=O)(OCC)OCC)C(C)(C)[C@@H]4CC[C@@]3(C)[C@]1(C)CC2 | 88.2% (inactive) | 55% (inactive) | 55.3% (inactive) | 34.2% (inactive) | 67.4% (inactive) | 67.2% (inactive) | 45.9% (inactive) | 79.8% (inactive) | 49.2% (inactive) | 32.7% (inactive)
Nc1ncc(-c2ccc3ncnc(NCc4ccccc4)c3c2)cn1 | 71% (inactive) | 23.5% (inactive) | 29.5% (inactive) | 15.1% (inactive) | -7.11% (active) | 25.2% (inactive) | 17.4% (inactive) | 22.4% (inactive) | 42.3% (inactive) | 17.7% (inactive)
C/C=C/CC(C)C(O)[C@H](NC(=O)[C@@H]1CCCN1C(=O)[C@](C)(CC)NC(=O)CCCCCCCCC)C(=O)N[C@@](C)(CC)C(=O)N[C@@H](CCC(N)=O)C(=O)N[C@H](CCC(N)=O)C(=O)NC(C)(C)C(=O)NC(C)(C)C(=O)N[C@@H](CCC(N)=O)C(=O)N[C@H](CC(C)C)C(=O)N[C@H](CO)CC(C)C (stereo not given in full) | 108% (inactive) and -50% (active) | 55.1% (inactive) and -69.6% (active) | 28.8% (inactive) and -51.5% (active) | 55.2% (inactive) and -79.7% (active) | 107% (inactive) and -11.3% (active) | 76.8% (inactive) and -79.3% (active) | 42% (inactive) and -69.1% (active) | 12.7% (inactive) and -50.9% (active) | 60.2% (inactive) and -40% (active) | 49.5% (inactive) and -8.22% (active)
C#CCN(C)CCCOc1ccc(NCc2ccc(/C=C/C(=O)NO)cc2)cc1Cl | -6.42% (active) | 16.3% (inactive) | 12.1% (inactive) | -57.4% (active) | -12% (active) | -41.4% (active) | -35.9% (active) | -72.2% (active) | 10.7% (inactive) | 15.7% (inactive)
C[C@]12CC[C@H]3[C@@H](CC=C4C[C@@H](O)CC[C@@]43C)[C@@H]1CC[C@@H]2[C@](C)(O)CCc1cccnc1 | 79.8% (inactive) | 36.7% (inactive) | 79.9% (inactive) | 63.8% (inactive) | 84.3% (inactive) | 60.7% (inactive) | 69.1% (inactive) | 72.8% (inactive) | 59.8% (inactive) | 48.9% (inactive)
O=C1C(SCc2ccccc2)=C(Cl)CN1c1ccccc1 | 110% (inactive) | 97.9% (inactive) | 95.7% (inactive) | -90.8% (active) | 136% (inactive) | 94.7% (inactive) | 80.9% (inactive) | 94.3% (inactive) | 86.1% (inactive) | 84.3% (inactive)
CC(=C(c1ccc(OCCN2CCCC2)cc1)c1ccc(OCCN2CCCC2)cc1)c1ccc(Cl)cc1 | -2.54% (active) | 37.3% (inactive) | 47.9% (inactive) | -74% (active) | 78.6% (inactive) | -72.5% (active) | 26.8% (inactive) | 86.5% (inactive) | -48.6% (active) | -43% (active)
